Test results: PubChem BioAssay AID1159580 (chemical genetic matrix, 2015)
“And” between values parts separate entries of the source, which are not always exact repeats. Equal entries are not always repeated. Among all 5,500 compounds or so, about 2,000 (36%) were called active. Inconclusive results (about 18%) are left out. Cut-off read from the data, not from the text of the source: active = normalized growth mostly below about 0.91 (no sharp cut-off); inconclusive = no clear call, values can overlap the other calls; inactive = mostly above about 0.92. The list shows a part of the results.

Assay: chemical genetic growth profiling, strain panel (AID 1159580);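 note: tested at 20 µM; growth read once vehicle control cultures reached saturation at 30 °C; 1 = growth at the plate median or of vehicle wells; lower values mean less growth of the strain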
Conditions: S. cerevisiae deletion strains, growth OD

Measured: normalized growth

O=C(O)c1ccc(S(=O)(=O)N(Cl)Cl)cc1
inactive: locus YAL013W, strain DEP1, hits give low values 1 | locus YAL021C, strain ccr4, hits give low values 1 | locus YAL026C, strain drs2, hits give low values 0.962 | locus YAL030W, strain snc1, hits give low values 0.994 | locus YBL061C, strain skt5, hits give low values 0.975 | locus YBR009C, strain hhf1, hits give low values 0.925 | locus YBR021W, strain FUR4, hits give low values 0.987 | locus YBR023C, strain chs3, hits give low values 1 | locus YBR171W, strain sec66, hits give low values 0.969 | locus YBR229C, strain ROT2, hits give low values 1 | locus YBR231C, strain swc5, hits give low values 0.995 | locus YBR279W, strain paf1, hits give low values 0.992 | locus YCL011C, strain gbp2, hits give low values 0.977 | locus YCL016C, strain dcc1, hits give low values 1 | locus YCL029C, strain bik1, hits give low values 1.01 | locus YCL061C, strain MRC1, hits give low values 0.933 | locus YCL069W, strain vba3, hits give low values 0.988 | locus YCR088W, strain abp1, hits give low values 0.998 | locus YDL005C, strain med2, hits give low values 0.996 | locus YDL035C, strain GPR1, hits give low values 0.989 | locus YDL040C, strain nat1, hits give low values 0.992 | locus YDL074C, strain BRE1, hits give low values 0.98 | locus YDL101C, strain DUN1, hits give low values 1 | locus YDL185W, strain tfp1, hits give low values 1.01 | locus YDL192W, strain arf1, hits give low values 1.03 | locus YDR001C, strain nth1, hits give low values 0.978 | locus YDR069C, strain doa4, hits give low values 1.02 | locus YDR101C, strain arx1, hits give low values 1.02 | locus YDR137W, strain rgp1, hits give low values 1.01 | locus YDR150W, strain NUM1, hits give low values 1 | locus YDR159W, strain sac3, hits give low values 0.98 | locus YDR162C, strain NBP2, hits give low values 1 | locus YDR195W, strain ref2 0.996 | locus YDR297W, strain sur2, hits give low values 0.988 | locus YDR318W, strain mcm21, hits give low values 1.01 | locus YDR334W, strain swr1, hits give low values 0.97 | locus YDR335W, strain msn5, hits give low values 0.987 | locus YDR388W, hits give low values 1.02 | locus YDR392W, strain spt3, hits give low values 0.939 | locus YDR502C, strain sam2, hits give low values 1.04 | locus YEL003W, strain gim4, hits give low values 0.964 | locus YEL037C, strain rad23, hits give low values 0.962 | locus YEL061C, strain CIN8 (second series), hits give low values 0.975 | locus YEL061C, strain CIN8, hits give low values 1 | locus YER015W, strain faa2, hits give low values 1 | locus YER016W, strain bim1, hits give low values 0.997 | locus YER110C, hits give low values 1.03 | locus YER111C, strain swi4, hits give low values 0.982 | locus YER155C, strain BEM2 (second series), hits give low values 0.979 | locus YER155C, strain BEM2, hits give low values 0.992 | locus YER167W, strain BCK2, hits give low values 1 | locus YFR010W, strain ubp6, hits give low values 0.959 | locus YGL078C, strain dbp3, hits give low values 1.03 | locus YGL086W, strain mad1, hits give low values 0.991 | locus YGL167C, strain pmr1, hits give low values 0.973 | locus YGL173C, strain kem1, hits give low values 0.982 | locus YGL227W, strain vid30, hits give low values 0.996 | locus YGL240W, strain doc1, hits give low values 1.02 | locus YGL248W, strain PDE1, hits give low values 1 | locus YGL253W, strain hxk2, hits give low values 0.999 | locus YGR078C, strain PAC10, hits give low values 0.998 | locus YGR135W, strain pre9, hits give low values 1.01 | locus YGR252W, strain gcn5, hits give low values 0.971 | locus YHR013C, strain ard1, hits give low values 1.01 | locus YHR027C, strain rpn1, hits give low values 0.993 | locus YHR030C, strain SLT2, hits give low values 0.999 and 0.973 | locus YHR079C, strain IRE1 (second series), hits give low values 1.02 | locus YHR079C, strain IRE1, hits give low values 0.973 | locus YHR094C, strain hxt1, hits give low values 1.03 | locus YHR129C, strain ARP1, hits give low values 0.996 | locus YHR142W, strain chs7, hits give low values 0.971 | locus YHR200W, strain rpn10, hits give low values 1.03 | locus YIL066C, strain RNR3, hits give low values 1 | locus YIL073C, strain SPO22, hits give low values 1.03 | locus YIL125W, strain kgd1, hits give low values 1.01 | locus YIR030C, strain dcg1, hits give low values 1.03 | locus YJL092W, strain hpr5, hits give low values 0.987 | locus YJL095W, strain BCK1 (second series), hits give low values 0.991 | locus YJL095W, strain BCK1, hits give low values 1 and 0.969 | locus YJL115W, strain asf1, hits give low values 0.969 | locus YJL129C, strain trk1, hits give low values 0.996 | locus YJL134W, strain LCB3, hits give low values 1 | locus YJL154C, strain vps35, hits give low values 0.985 | locus YJL164C, strain tpk1, hits give low values 0.954 | locus YJL166W, strain qcr8, hits give low values 1.01 | locus YJL168C, strain set2, hits give low values 1.02 | locus YJL187C, strain SWE1 (second series), hits give low values 0.998 | locus YJL187C, strain SWE1, hits give low values 0.994 | locus YJR043C, strain POL32, hits give low values 0.982
